In PubChem BioAssay:
Active and inactive are the calls of the source. Unless noted, how the calls were made is not given here.

How the values were obtained:
[1] = compound effects on lung adenocarcinoma cell viability – A549, calcein-AM fluorescence, 48 h, basal, profiling panel (AID 1162); conditions: higher = more signal; further: test concentration not given here
[2] = compound effects on differentiated 3T3-L1 adipocyte viability – cell-based, 3T3-L1 adipocytes, calcein-AM fluorescence, 48 h, basal, profiling panel (AID 1163); conditions: 3T3-L1 adipocytes viability, higher = more signal; further: test concentration not given here
[3] = compound effects on hepatocellular carcinoma cell viability – HepG2, calcein-AM fluorescence, 48 h, basal, profiling panel (AID 1164); conditions: higher = more signal; further: test concentration not given here
[4] = compound effects on multiple myeloma cell viability – MM1S, calcein-AM fluorescence, 48 h, basal, profiling panel (AID 1165); conditions: higher = more signal; further: test concentration not given here
[5] = calcein-AM signal in unstimulated myeloma cells – cell-based, calcein-AM fluorescence, 48 h, PK04 Diversity Set, profiling panel (AID 1166); conditions: RPMI8226 myeloma viability, higher = more signal;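 further: cells grown under basal conditions without added stimulus; test concentration not given here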
[6] = JC-1 mitochondrial signal, unstimulated HepG2 cells – cell-based, JC-1 fluorescence, 24 h, 100 nL compound, profiling panel (AID 1167); conditions: HepG2 mitochondrial potential, higher = more signal; further: test concentration not given here
[7] = JC-1 mitochondrial signal, unstimulated adipocytes – cell-based, JC-1 fluorescence, 3T3-L1 adipocytes, 24 h, 100 nL compound, profiling panel (AID 1168); conditions: JC-1 mitochondrial fluorescence, higher = more signal, called active from +8 up or from −8 down; further: test concentration not given here
[8] = JC-1 mitochondrial signal, unstimulated myeloma cells – cell-based, JC-1 fluorescence, RPMI8226, 24 h, 100 nL compound, profiling panel (AID 1169); conditions: JC-1 mitochondrial potential fluorescence, higher = more signal; further: test concentration not given here
[9] = JC-1 mitochondrial signal, unstimulated MM1S myeloma – cell-based, JC-1 fluorescence, 24 h, 100 nL compound, profiling panel (AID 1170); conditions: MM1S mitochondrial potential, higher = more signal; further: test concentration not given here
[10] = resazurin metabolic signal in A549 cells – cell-based, resazurin fluorescence, 24 h, PK04 Diversity Set, profiling panel (AID 1171); conditions: A549 viability, higher = more signal, called active from +8 up or from −8 down; further: test concentration not given here
[11] = resazurin metabolic signal in HepG2 cells – cell-based, resazurin fluorescence, 24 h, PK04 Diversity Set, profiling panel (AID 1172); conditions: HepG2 viability, higher = more signal; further: test concentration not given here
[12] = budding yeast growth changes without added modifier – OD600, strain BY4716, 24 h, basal condition, primary screen (AID 1173); conditions: S. cerevisiae BY4716 growth, OD600, 24 h; higher = more signal, called active from +8 up or from −8 down
[13] = viability profiling in MM1S myeloma cells – cell-based, resazurin fluorescence, basal, 24 h, PK04 Diversity Set, profiling panel (AID 1174); conditions: higher = more signal, called active from +8 up or from −8 down; further: test concentration not given here
[14] = target: Dihydroorotate dehydrogenase (quinone), mitochondrial (Plasmodium falciparum (isolate 3D7)) (UniProt Q08210); test: inhibition of P. falciparum DHODH – biochemical, C-terminal His tag, absorbance 600 nm, primary screen (AID 1175); conditions: PfDHODH enzyme, DCIP absorbance 600 nm; higher = more signal, called active from +8 up or from −8 down;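 further: recombinant parasite enzyme with a five histidine tag at its C terminus; test concentration not given here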
[15] = inhibition of PAO1 biofilm formation – strain PAO1, LB-PBS medium, absorbance 600 nm, primary screen (AID 1176); further: test concentration not given here; conditions: P. aeruginosa PAO1 growth/biofilm, A600, 12 h; higher = more signal
[16] = growth modulation of vineyard yeast isolate – strain RM11-1a, OD600, basal, 24 h, primary screen (AID 1177);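 further: cultures grown under basal conditions with no added stressor; test concentration not given here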; conditions: S. cerevisiae RM11-1a growth, OD600, 24 h; higher = more signal, called active from +8 up or from −8 down
[17] = growth of efflux-deficient E. coli DRC39 – strain DRC39, OD650, 24 h, E. coli filamentation inducers, primary screen (AID 1178);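 further: growth measured as culture turbidity by optical density at 650 nm; test concentration not given here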; conditions: E. coli DRC39 acrAB, higher = more signal, called active from +8 up or from −8 down
[18] = growth of efflux-deficient E. coli DRC39 – strain DRC39, OD650, 48 h, E. coli filamentation inducers, primary screen (AID 1179);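 further: screen aims at cell division blockers that make cells filament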; conditions: E. coli DRC39 delta-acrAB growth, higher = more signal, called active from +8 up or from −8 down
[19] = viability profiling in RPMI8226 myeloma cells – cell-based, resazurin fluorescence, basal, 24 h, PK04 Diversity Set, profiling panel (AID 1180); conditions: higher = more signal;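 further: RPMI8826 multiple myeloma cell line at 5000 cells per well; test concentration not given here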
[20] = target: E3 ubiquitin-protein ligase XIAP (Homo sapiens) (UniProt P98170); test: small molecules binding XIAP protein – biophysical, small-molecule microarray, fluorescence 635 nm, primary screen (AID 1181); conditions: higher = more signal;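 further: score merges 667 nm emission and signal to noise over triplicate slides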
Sequence of E3 ubiquitin-protein ligase XIAP (Homo sapiens) (P98170 whole entry, looked up): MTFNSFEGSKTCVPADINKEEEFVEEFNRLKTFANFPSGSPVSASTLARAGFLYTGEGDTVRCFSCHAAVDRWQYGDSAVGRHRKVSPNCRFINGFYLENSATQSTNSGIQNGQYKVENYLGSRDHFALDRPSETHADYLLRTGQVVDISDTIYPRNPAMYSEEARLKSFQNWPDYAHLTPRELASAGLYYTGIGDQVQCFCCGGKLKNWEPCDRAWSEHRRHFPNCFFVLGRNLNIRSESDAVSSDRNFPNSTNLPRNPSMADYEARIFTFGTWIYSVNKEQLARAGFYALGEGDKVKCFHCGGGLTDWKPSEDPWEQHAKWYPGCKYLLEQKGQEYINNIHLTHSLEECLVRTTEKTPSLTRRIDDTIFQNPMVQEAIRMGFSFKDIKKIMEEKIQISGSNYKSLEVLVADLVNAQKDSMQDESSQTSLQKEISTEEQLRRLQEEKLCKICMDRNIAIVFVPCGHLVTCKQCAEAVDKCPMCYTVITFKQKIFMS

Sequence of Dihydroorotate dehydrogenase (quinone), mitochondrial (Plasmodium falciparum (isolate 3D7)) (Q08210 whole entry, looked up): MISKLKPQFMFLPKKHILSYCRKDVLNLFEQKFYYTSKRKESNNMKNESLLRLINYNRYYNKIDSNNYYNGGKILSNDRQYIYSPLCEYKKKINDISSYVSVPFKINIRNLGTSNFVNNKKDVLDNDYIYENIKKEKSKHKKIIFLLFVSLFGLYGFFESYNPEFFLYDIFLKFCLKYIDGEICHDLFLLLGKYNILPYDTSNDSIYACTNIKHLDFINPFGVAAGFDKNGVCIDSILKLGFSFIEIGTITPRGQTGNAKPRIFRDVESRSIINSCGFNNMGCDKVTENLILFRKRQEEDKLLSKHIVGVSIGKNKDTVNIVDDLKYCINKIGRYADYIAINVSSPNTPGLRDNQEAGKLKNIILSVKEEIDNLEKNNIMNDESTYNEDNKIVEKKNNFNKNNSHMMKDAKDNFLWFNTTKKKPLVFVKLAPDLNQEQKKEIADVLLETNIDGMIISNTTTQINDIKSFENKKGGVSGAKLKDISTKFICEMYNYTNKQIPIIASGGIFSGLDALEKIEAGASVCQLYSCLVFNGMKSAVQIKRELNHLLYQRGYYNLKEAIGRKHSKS

| Structure (SMILES) | z-score [1] | z-score [2] | z-score [3] | z-score [4] | z-score [5] | z-score [6] | z-score [7] | z-score [8] | z-score [9] | z-score [10] | z-score [11] | z-score [12] | z-score [13] | composite z-score [14] | z-score [15] | z-score [16] | z-score [17] | z-score [18] | z-score [19] | composite z-score [20] |
| --- | --- | --- | --- | --- | --- | --- | --- | --- | --- | --- | --- | --- | --- | --- | --- | --- | --- | --- | --- | --- |
| COC(=O)[C@H](Cc1ccccc1)N1CC(C)(OC)O[C@@H](Cc2ccccc2)[C@H]1/C=C/C1CC1 (stereo not given in full) | -0.572 | -0.317 | 0.299 | 0.391 | -0.304 | 0.208 | -0.394 (inactive) | 0.28 | -0.521 | 0.379 (inactive) | 0.0905 | -0.968 (inactive) | -0.32 (inactive) | 0.512 (inactive) | -0.532 (inactive) | 0.815 (inactive) | -0.311 (inactive) | 0.215 (inactive) | -0.249 | 0.0583 |
| CN(C)CCCC[C@@H]1NC(=O)[C@H]2C[C@@H](C(=O)NCCCCCCNC(=O)CS)[C@@H](c3cccc(OCCO)c3)N2C1=O | -0.234 | -0.288 | -0.384 | -0.315 | -0.357 | -1.27 | -0.0363 (inactive) | 0.503 | -0.177 | 0.0246 (inactive) | -0.27 | -0.587 (inactive) | -0.956 (inactive) | -0.237 (inactive) | 0.463 (inactive) | -0.511 (inactive) | 0.329 (inactive) | 0.0044 (inactive) | -0.713 | -0.177 |
| CC(C)[Si]1(C(C)C)OCc2cc(-c3ccc(-c4ccc(Cl)c(Cl)c4)o3)nc(-c3ccc(Oc4ccccc4)cc3)c21 | -0.222 | -1.06 | -0.879 | 0.0719 | -0.605 | 0.213 | -0.966 (inactive) | 0.17 | 0.0397 | -0.232 (inactive) | -0.213 | -3.1 (inactive) | -0.0996 (inactive) | 0.936 (inactive) | 0.574 (inactive) | 1.95 (inactive) | 0.223 (inactive) | -0.262 (inactive) | -0.133 | 0.114 |
| C=CCNC(=O)[C@H]1[C@@H]2C(=O)O[C@@H](c3ccccc3)[C@@H](c3ccccc3)N2[C@@H](c2ccc(O)cc2)[C@]12C(=O)Nc1ccccc12 | 1.94 | 0.816 | 1.51 | -0.0148 | -0.836 | -0.948 | -0.586 (inactive) | 0.105 | 0.24 | 0.552 (inactive) | 0.715 | -0.842 (inactive) | 0.557 (inactive) | 0.776 (inactive) | 1.15 (inactive) | 1.76 (inactive) | 0.691 (inactive) | 0.975 (inactive) | -1.34 | -0.144 |
| COC(=O)[C@@]1(Cc2ccc(F)cc2)[C@H]2c3cc(C(=O)N4CCCC4)n(C[C@H](O)CO)c3C[C@H]2CN1C(=O)c1ccccc1 | -1.21 | 0.24 | -0.674 | -0.26 | -1.07 | -0.438 | -1.11 (inactive) | -0.663 | -0.371 | 0.467 (inactive) | -0.462 | 0.897 (inactive) | -0.765 (inactive) | -0.323 (inactive) | 0.812 (inactive) | -0.108 (inactive) | -0.645 (inactive) | -0.0414 (inactive) | -0.797 | 0.0811 |
| COc1cccc(C)c1NC(=O)O[C@H]1[C@H](OC(=O)Nc2ccccc2-c2ccccc2)[C@@H](OC(=O)Nc2ccccc2-c2ccccc2)[C@@H](OC)O[C@@H]1CO | -2.87 | 0.458 | -3.51 | -3.08 | -3.27 | 1.98 | 1.62 (inactive) | -0.928 | -1.41 | -4.57 (inactive) | -2.77 | 2.22 (inactive) | -3.21 (inactive) | 1.24 (inactive) | 1.23 (inactive) | 4.5 (inactive) | -0.349 (inactive) | -0.846 (inactive) | -2.61 | 0.268 |
| Cc1ccc(S(=O)(=O)N2[C@@H](c3ccccc3)C(C(=O)O)=C[C@H]2C(C)(C)C)cc1 | -0.756 | -0.625 | -0.558 | 0.611 | -0.711 | -0.747 | -0.465 (inactive) | -0.369 | -0.953 | -1.11 (inactive) | -0.809 | -0.535 (inactive) | -0.912 (inactive) | 0.0392 (inactive) | 0.257 (inactive) | -1.13 (inactive) | -0.773 (inactive) | -0.0408 (inactive) | -2.03 | -0.18 |
| COc1ccc([Si](C)(C)[C@@H]2[C@@H](CC(=O)N3CCC[C@H]3CO)O[C@]3(C(=O)N(Cc4cccc(N5C(=O)c6cccc7cccc5c67)c4)c4ccccc43)[C@H]2C)cc1 | -1.07 | 1.29 | -3.23 | -2.44 | -4.33 | -0.907 | 0.522 (inactive) | -1.05 | -1.01 | -1.53 (inactive) | -0.49 | 0.313 (inactive) | -1.84 (inactive) | -1.54 (inactive) | 0.343 (inactive) | 0.0797 (inactive) | 0.995 (inactive) | 0.787 (inactive) | -1.53 | 0.0834 |
| CCCCN1CC=CC23O[C@@H]4C=CCCOC(=O)C4[C@H]2C(=O)N(CCO)[C@@H]3C1=O (stereo not given in full) | -0.725 | 0.0904 | -2.09 | 0.303 | -0.105 | -0.508 | 0.0409 (inactive) | 0.0612 | 0.37 | -0.288 (inactive) | 0.551 | -0.0816 (inactive) | 0.309 (inactive) | 0.0051 (inactive) | 0.345 (inactive) | 0.13 (inactive) | -0.323 (inactive) | -0.414 (inactive) | -0.0692 | -0.104 |
